The source of these data is PubChem BioAssay (NCI).

Compounds without any hit were thinned out: in the full panel of roughly 83,000, 20% have a hit.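 Note: values are percent growth. 100 is the growth of untreated cells, values between 100 and 0 indicate rising inhibition; between -100 and 0 indicates cell death.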 The source made the active and inactive calls. How the source made its calls: active means growth percent below 10; inactive means the rest.

This assay concerns U251 CNS. Kind of assay: NCI-60 one-dose screen, 48 h (100 = growth as untreated, 0 = no growth, -100 = all killed). The conditions noted are these: 10 µM unless noted.
Consider `CC(=O)Nc1ccc(/C=C2\SC(=S)N(/C=C(\C(C)=O)C(N)=O)C2=O)cc1`, for which the growth was 90.3% (inactive).

Turning to `C=CCC(OC(C)=O)c1ccc(C(C)C)cc1` (stereo not drawn), the growth was 122% (inactive).

With `CCOc1ccc2c(c1)c(C)cc(C)[n+]2CC`, the growth is 45.7% (inactive).

On to `CCOC(=O)C(COS(C)(=O)=O)(COS(C)(=O)=O)C(=O)OCC`, for which the growth was 101% (inactive).

Turning to `CC(=O)NC(O)C(Cl)Cl` (stereo not drawn), the growth is 91.4% (inactive).

For the compound `Cc1cc2c3ccc(C)[n+](C)c3ccc2n1C`, the growth is 12.4% (inactive).

For `O=C(CC(CC(=O)c1ccccc1)c1ccccn1)c1ccccc1`, the growth was 99.3% (inactive).

`CCOC(=O)C1(N)CCCCC1`: the growth is 99.1% (inactive).

Turning to `C=C(OC(C)=O)c1ccccc1`, the growth was 89.8% (inactive).

Regarding `COc1cccc(C(=O)NNC(=O)c2cccc3ccccc23)c1`, the growth was 102% (inactive).

For the compound `O=Cc1ccc(F)cc1`, the growth is 101% (inactive).

With `Clc1ccc(C(SCc2ccccc2)SCc2ccccc2)cc1`, the growth is 88.7% (inactive).

Turning to `C=COC(=O)CCOCC(CC)CCCC` (stereo not drawn), the growth is 102% (inactive).

As to `NC(=S)c1c(N)n(C2OC(CO)C(O)C2O)c2ncnc(N)c12` (stereo not drawn), the growth was 17.3% (inactive).

For the compound `CCCCc1ccc2nc(NC(=O)OC)[nH]c2c1`, the growth was 22.2% (inactive).

As for `CC(=O)C1C(=O)C(=O)N(c2cccc([N+](=O)[O-])c2)C1=O` (stereo not drawn), the growth is 97.3% (inactive).

With `Cc1cccnc1NC1OC(=O)c2ccccc21` (stereo not drawn), the growth is 101% (inactive).

For the compound `CSc1nc2[nH]ncc2c(=O)[nH]1`, the growth is 103% (inactive).
